# According to PubChem BioAssay:
# Activity calls are given as the source filed them.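 How the source made its calls: active means viability increase at or above a cutoff of the median across tested compounds plus 3 SD (cut at about 8.5% in these data, passing the limit was not always enough); inconclusive means some gains above the cutoff, reason not given; inactive means the rest.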
# Assay: viability gain of MRP-1-high H69AR cells under doxorubicin, pilot screen, MRP-1 activator project, CellTiter-Glo, duplicate (AID 807);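 further: compound pretreatment 18-22 h then 72 h combined with doxorubicin; 0% = doxorubicin alone and 100% = vehicle without doxorubicin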
# Conditions: H69AR viability with doxorubicin, CellTiter-Glo luminescence; at 10 µM; active compounds read high
row,SMILES,viability increase
1,COc1cc(C(=O)Nc2cccc(-c3nc4ccccc4o3)c2C)cc(OC)c1OC,-2.22% (inactive)
2,Cc1ccc(C(=O)CC(C(=O)O)c2cn(CCC#N)c3ccccc23)cc1 (stereo not given),-1.96% (inactive)
3,CC1=C(C(=O)OC2CCCCCCC2)C(c2ccc(O)cc2)NC(=O)N1 (stereo not given),-0.32% (inactive)
4,COc1nc(NC(C)(C)C)nc(Oc2ccc(=O)n(C)n2)n1,0.23% (inactive)
5,CC(CCc1ccco1)NC(=O)Cn1nc(Cc2ccncc2)c2ccccc2c1=O (stereo not given),-4.14% (inactive)
6,CSc1nc2c(c(=O)n1-c1ccc(F)cc1)SCC2,-1.07% (inactive)
7,COc1ccc(NC(=O)C2CCN(S(=O)(=O)c3cccnc3)CC2)cc1Cl,-3.56% (inactive)
8,Nn1c(SCC(=O)Nc2ccc(F)cc2)nnc1-c1ccccn1,-0.55% (inactive)
9,COc1ccccc1C1C=C(c2ccccc2)Nc2nnnn21 (stereo not given),-0.25% (inactive)
10,CC1CCN(CC(O)COc2cccc(F)c2)CC1 (stereo not given),-0.94% (inactive)
11,COc1ccc(Cl)cc1Nc1nc(N2CCCC2)nc(N2CCCC2)n1,0.95% (inactive)
12,Clc1ccccc1C1CC(c2ccccc2)Nc2ncnn21 (stereo not given),-1.24% (inactive)
13,CCN(CCCNS(=O)(=O)c1ccc2c(c1)CCN2C(C)=O)c1cccc(C)c1,-2.74% (inactive)
14,Nc1c(S(=O)(=O)c2ccccc2)c2nc3ccccc3nc2n1Cc1ccco1,-3.97% (inactive)
15,O=C(c1cc(F)c(F)cc1Cl)N1CCCCC1,-1.35% (inactive)
16,CC(=O)N1CCc2c(sc(NC(=O)C3CC3)c2-c2nc3ccccc3s2)C1,-3.03% (inactive)
17,CC1=CC(C)(C)N(C(=O)CSc2nnc(-c3ccccc3)o2)c2ccc(C)cc21,-5.46% (inactive)
18,O=C(NCCC1=CCCCC1)NC1CCCCC1,-0.3% (inactive)
19,Cn1c(C(=O)N2CCCC2)cc2c(=O)n(C)c3ccccc3c21,-3.32% (inactive)
20,COc1ccc(C2C(C(=O)NCCN3CCOCC3)c3ccccc3C(=O)N2C)cc1OC (stereo not given),-0.98% (inactive)
21,CCOc1ccc2nc(NC(=O)Nc3cccs3)sc2c1,-3.88% (inactive)
22,CC(=O)N1CCC(Nc2ccc(C)cc2)CC1,0.99% (inactive)
23,CC(C)Sc1nc(-c2cccs2)nc2c1c(=O)n(C)c(=O)n2C,-6.85% (inactive)
24,CC(=O)Nc1cc(NC(C)=O)c(CC(C)C)s1,-0.12% (inactive)
25,Cc1cc(C)c(NC(=O)C(C)(C)C)c(Cl)c1,-0.89% (inactive)
